# According to PubChem BioAssay (NCI):
# This is part of a sample that, as a whole, favours compounds with a hit. Of some 83,000 tested, about 20% had one in any assay.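 In brief: 96-well plates, 48 h treatment, single concentration, percent growth endpoint.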 Values without a mark were called inactive. Active and inactive are the calls of the source. Rule for the calls: active = growth percent below 10; inactive = the rest.
# Test system: NCI-H23 lung
# Assay: NCI-60 one-dose screen, 48 h (100 = growth as untreated, 0 = no growth, -100 = all killed)
# Conditions: 10 µM
row,SMILES,growth
1,COc1ccc(N2N=C(c3ccc4c(c3)OCCO4)CC2c2cccc(NC(=O)CCCNS(=O)(=O)c3ccc(F)cc3)c2)cc1 (configuration not stated),85.7%
2,COc1cc(/C=N/NC(=O)c2ccc3nc(-c4ccc(Cl)cc4)[nH]c3c2)cc(OC)c1OC,-68.4% (active)
3,O=C(N=Nc1c(O)[nH]c2ccc(Br)cc12)c1ccc2nc(-c3ccccc3)[nH]c2c1,-66.1% (active)
4,COc1ccccc1[C@H]1C(C(=O)c2ccc(Cl)cc2)C2(N[C@@H]1c1ccccc1)C(=O)Nc1ccc(Cl)cc12 (some centres not stated),-1.97% (active)
5,O=c1cc(-c2ccccc2)oc2cc(OCCCNCc3ccccc3)cc(O)c12,-91% (active)
6,O=C1Nc2cc(-c3ccc(NC(=O)c4cccs4)cc3)ccc2/C1=C/c1ccc[nH]1,66.4%
7,O=C(c1ccc(O)cc1)C1[C@H](c2ccc(Br)cc2)[C@@H](c2ccccc2)NC12C(=O)Nc1ccccc12 (some centres not stated),7.68% (active)
8,C=C1CCC2C3(C)COC(c4ccccc4F)OC3CCC2(C)C1C/C=C1/C(=O)OCC1O (configuration not stated),-38.8% (active)
9,C=C1CCC2C3(C)COC(c4c(F)cccc4F)OC3CCC2(C)C1C/C=C1/C(=O)OCC1O (configuration not stated),-46.8% (active)
10,COc1cccc(/C=C2\N=C(C)N(CCc3ccc(S(N)(=O)=O)cc3)C2=O)c1,102%
11,C=C1CCC2C3(C)COC(c4cccc(F)c4)OC3CCC2(C)C1CC(O)C1=CCOC1=O (configuration not stated),82.9%
12,Cn1cc(-c2cc(N)n3nc(-c4c[nH]c5ccc(Br)cc45)cc3n2)c2cccnc21,-84% (active)
13,C=C1CCC2C3(C)COC(c4c(F)cccc4F)OC3CCC2(C)C1CC(O)C1=CCOC1=O (configuration not stated),83.5%
14,Brc1ccc(/C=C/c2n(Cc3ccc4ccccc4c3)c3ccccc3[n+]2Cc2ccc3ccccc3c2)cc1,-81.9% (active)
15,O=C(Nc1ccc(I)cc1)Nc1nc2ccc([N+](=O)[O-])cc2s1,-95.9% (active)
16,O=C(N/N=C/c1ccc(B(O)O)o1)c1[nH]c2ccc(Br)cc2c1-c1ccccc1,24%
17,CONC[C@]1(C)C=C2C(=O)[C@](C)(O)C3(CC3)C(C)=C2[C@H]1O,-82.6% (active)
18,O=C(Nc1cccc(-c2cn(-c3ccc4oc(=O)ccc4c3)nn2)c1)Nc1cc(C(F)(F)F)cc(C(F)(F)F)c1,4.21% (active)
19,CCCCCCCCCCCCCCCCCCCC(=O)NCCc1c[nH]c2ccc(OC(=O)CCCC(=O)OCCOOCCOOCCOOCCOOCCOOCCOOCCOOCCOOCCOOCCOOCCOOCCOC)cc12,59.7%

row,SMILES,growth
1,COc1ccc(/C(C)=N/N=C2C(=O)N(C)c3ccc(Br)cc32)cc1S(N)(=O)=O,64.1%
2,N#Cc1c(NC(=O)c2ccc(C(F)(F)F)cc2C(F)(F)F)sc2c1CCC(=O)C2,-50% (active)
3,CNCc1cccc2c1OCCCCCC[C@@](C)(O)CC1(CC1)S(=O)(=O)c1ccc(cc1)-c1cnc(N)c(n1)C(=O)N2,-95.4% (active)
4,COc1cc(OC(F)(F)F)ccc1C(=O)Nc1sc2c(c1C#N)CCC(=O)C2,54.5%
5,Nc1n[nH]c2cccc(C#Cc3cccc(NC(=O)Nc4cc(C(F)(F)F)cc(C(F)(F)F)c4)c3)c12,-88.4% (active)
6,N#Cc1c(-c2ccc(F)cc2)nc(SCc2ccc([N+](=O)[O-])cc2)nc1N1CCOCC1,74.8%
7,CC1=N/C(=C\c2ccc(N(C)C)cc2)C(=O)N1CCc1ccc(S(N)(=O)=O)cc1,98.5%
8,CN(CCF)c1ccc(/C=C/C(=O)c2ccc(N)cc2O)cc1,93.2%
9,O=C(c1ccc(Cl)cc1)C1[C@H](c2ccccc2Br)[C@@H](c2ccccc2)NC12C(=O)Nc1ccccc12 (some centres not stated),6.15% (active)
10,O=C(Nc1cc(Cl)cc(Cl)c1)Nc1cc(Cl)cc(Cl)c1,-21.1% (active)
11,O=C(c1ccc(O)cc1)C1[C@H](c2ccc(Br)cc2)[C@@H](c2ccccc2)NC12C(=O)Nc1ccc(Br)cc12 (some centres not stated),-54.4% (active)
12,COc1ccccc1[C@H]1C(C(=O)c2ccc(O)cc2)C2(N[C@@H]1c1ccccc1)C(=O)Nc1ccc(Br)cc12 (some centres not stated),33.8%
13,CN1CCN(c2ccc(C(=O)/C=C/c3ccc(C#N)cc3)cc2)CC1,76.5%
14,CC(C)(C)Nc1nc2cc(Cl)c(Cl)cc2nc1S(C)(=O)=O,-63.6% (active)
15,COc1cc(/C=C/C(=O)c2cc(OC)c(OC)c(OC)c2)ccc1Oc1nc(Nc2ccc(F)cc2)nc(N(C)C)n1,-23.7% (active)
16,C=C1CCC2C3(C)COC(c4cc(F)cc(F)c4)OC3CCC2(C)C1C/C=C1/C(=O)OCC1O (configuration not stated),-39.2% (active)
17,Cc1cc(C(F)(F)F)ccc1C(=O)Nc1sc2c(c1C#N)CCC(=O)C2,-28.3% (active)
18,N#Cc1c(Cl)nc(SCc2ccc(F)cc2)nc1-c1ccc(F)cc1,95.7%
